Screening results (PubChem)
An excerpt weighted towards active compounds, which were near 2.2% of everything screened.
FUS yeast rescue – rescues growth of FUS-expressing yeast; Potency, µM (top dose mostly 76.6 µM), usual class: activators; 390,000 tested, 0.24% active; S. cerevisiae FUS-expressing, growth rescue, OD600, 24 h;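 note: plate controls were DMSO vehicle for no effect and reference control for full effect; nearly all actives have a fitted effect of over 55% in size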
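Galactose (2%) drives FUS expression in yeast precultured in raffinose; seeding density OD 0.005. Test compounds incubated 24hr at 30C and 99% humidity before absorbance at 600 nm was measured.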
aSyn rescue – inhibitors of alpha-synuclein toxicity in yeast; Yeast expressing alpha-synuclein, growth rescue, BacTiter-Glo, 24 h; Potency, µM (highest dose often 46.1 µM), for the others: at the highest dose growth rescue (activation), hits mostly activators; 370,000 tested, 0.14% active; note: % of control where 0% means no effect; nearly all actives have a fitted effect of over 65% in size
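Rescue of yeast growth: cells expressing toxic alpha-synuclein, induced in galactose at OD600 0.02, incubated with compound 24 h at 30 C. ATP luminescence quantified growth; inhibitors of toxicity appear as activators.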
TDP-43 yeast inh – inhibitors of TDP-43 toxicity in yeast; TDP-43 expressing yeast growth rescue, BacTiter-Glo, 24 h; Potency, µM (titrated, usually from 46.1 µM), for inactives: at the top dose growth rescue (activation), actives largely listed as activators; 410,000 tested, 1.8% active; AID 652104; note: % of control where 0% means no effect; nearly all actives have a fitted effect of over 50% in size
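In this qHTS, compounds that restore growth of yeast expressing TDP-43 appear as activators. Cells (OD600=0.02, galactose medium, raffinose-pregrown) are incubated with compound 24 hr at 30 deg C and growth is quantified by BacTiter-Glo.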
Abeta rescue – compounds reversing amyloid beta toxicity in yeast; Potency, µM (top dose mostly 46.1 µM), actives largely listed as activators; 410,000 tested, 0.063% active; AID 1347071; yeast expressing A-beta42, growth rescue, OD600, 48 h; response scale: 0% DMSO, 100% iron-clioquinol control; note: nearly all actives have a fitted effect of over 55% in size
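Yeast A-beta toxicity model in growth medium with pinned compounds, 48 h at 30 C; growth read as absorbance at 600 nm. Normalized to FeCl3/clioquinol equimolar mix (positive) and DMSO (negative).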
Mito fusion act – mitochondrial division inhibition or fusion activation; S. cerevisiae fusion-defective mutant growth rescue, CellTiterGlo 48 h; Potency, µM (highest dose often 46.1 µM), without a hit: at the top dose growth rescue (activation), usual class: activators; 320,000 tested, 0.23% active; AID 485298; note: % of control where 0% means no effect; nearly all actives have a fitted effect of over 45% in size
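S. cerevisiae fusion-defective temperature-sensitive mutants (e.g. fzo1-1, mgm1-5) grown 48 h at 37C in YPEG (ethanol/glycerol non-fermentable) medium with 23 nl compound per well; growth rescue read as CellTiterGlo luminescence.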
ERG-DNA inh – blocks human ERG Ets domain binding to DNA; fluorescence polarization, His-ERG Ets domain / labelled DNA; Potency, µM (top dose mostly 76.9 µM), without a hit: at the highest dose FP activity, negative = inhibition, usual class: inhibitors; 370,000 tested, 0.028% active; AID 624246; active = well fitted inhibition curve with a large enough effect in the polarisation, with a control signal flat; inconclusive = small, poorly fitted or top-dose-only effect, or effect the other way, or a change in a side signal; inactive = no such curve, though single readings can be large or run the other way; the % refers to the polarisation;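 note: polarization taken with two DNA probes labelled with fluorescein and Texas red; % of control where 0% means no effect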
Target sequence (P11308 whole entry, looked up, the tested form may be a part): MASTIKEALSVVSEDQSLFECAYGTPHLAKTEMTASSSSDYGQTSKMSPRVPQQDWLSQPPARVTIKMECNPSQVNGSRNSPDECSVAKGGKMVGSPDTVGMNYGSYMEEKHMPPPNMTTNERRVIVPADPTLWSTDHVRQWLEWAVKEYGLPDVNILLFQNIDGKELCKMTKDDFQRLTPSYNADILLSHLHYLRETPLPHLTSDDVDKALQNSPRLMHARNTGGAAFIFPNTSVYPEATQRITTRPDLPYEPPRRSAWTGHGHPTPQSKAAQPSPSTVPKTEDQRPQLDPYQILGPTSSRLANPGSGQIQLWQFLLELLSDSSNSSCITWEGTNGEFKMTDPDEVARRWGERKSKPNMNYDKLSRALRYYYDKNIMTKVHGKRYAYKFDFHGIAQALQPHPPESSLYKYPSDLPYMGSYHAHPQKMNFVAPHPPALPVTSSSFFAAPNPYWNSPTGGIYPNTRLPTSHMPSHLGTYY
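His-tagged ERG Ets domain (1 uM in the protein solution; 300mM KCl, 50mM Tris-HCl, 1mM EDTA, 1mM DTT, pH 7.5) received compound, then a probe mix of 5 nM fluorescein-DNA and 100nM Texas-615-DNA. Fluorescence polarization was read for both dyes.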
The depositor's hits bear a star; i = inactive; ? = inconclusive; . = no result shown; [ ] = dose if it differs, or a comment. Unless noted, calls come from the whole dose curve; as a rule, active = well fitted curve in the direction sought with a large enough effect; inconclusive = small, poorly fitted or top-dose-only effect, or another doubt; inactive = no such curve, though single readings can be large; an effect the other way counts as inactive or inconclusive. Potency is the fitted concentration of half-maximal effect.

SMILES | FUS yeast rescue | aSyn rescue | TDP-43 yeast inh | Abeta rescue | Mito fusion act | ERG-DNA inh
CCOC(=O)c1c(-c2ccc(OC)cc2)csc1NC(=O)CCN1CCOCC1 | i | 14% | -20% | i | ? | 10%
O=S(=O)(NCCc1csc(-c2ccc(F)cc2)n1)c1ccc(F)cc1F | i | . | 2.8µM* | ? | . | 5%
COc1cc(CNn2c(C)n[nH]c2=S)cc(Cl)c1OCc1ccc(F)cc1 | i | 0% | 9% | i | 17% | .
O=C(N/N=C/c1cc([N+](=O)[O-])cc(Br)c1O)C12CC3CCC(CC(C3)C1)C2 | i | 0% | 4.5µM* | i | 0% | -1%
CC(C)CS(=O)(=O)c1oc(-c2ccc(F)cc2)nc1S(=O)(=O)c1ccccc1 | i | . | 20µM* | i | . | -3%
O=C(Cn1c(=O)n(CCCS(=O)(=O)C2CCCCC2)c(=O)c2ccccc21)Nc1ccccc1F | i | . | 4% | i | . | -7%
CC(=O)n1cc(N(C(=O)CCl)c2ccc(Cl)cc2)c2ccccc21 | i | 2% | 22µM* | i | -18% | -4%
Cc1cccc(N2CCN(C(=O)COc3ccc4c(c3)CCC4)CC2C)c1 (configuration not stated) | ? | 26% | 35µM* | i | 11% | -11%
COc1ccc(CCn2c(=O)c3cccnc3n(CC(=O)Nc3c(C)cc(C)cc3C)c2=O)cc1OC | i | . | 3% | i | . | -17%
c1nc(NC[C@@H]2CCCO2)c2cc(-c3ccc4c(c3)OCO4)ccc2n1 | i | . | . | . | . | .
COc1ccc(-c2nnc(SCC(=O)Oc3c(C)cccc3C)o2)cc1OC | i | . | 12% | i | . | 2%
CCOc1ccc(/C=C(\C#N)C(=O)c2c(C)[nH]c3ccccc23)cc1OC | i | -19% | 20µM* | i | -1% | 12%
COC[C@H]1O[C@]2(c3ccccc3)CO[C@H]1[C@@H](/C=C/c1ccccc1)C2 | i | . | . | . | . | .
O=C(N/N=C/c1c(O)ccc2ccccc12)c1cccnc1 | i | -1% | -23% | i | 7% | 4%
Cc1cc(C)c(NC(=O)C(C)n2nnc3sc4c(c3c2=O)CCCC4)c(C)c1 (configuration not stated) | i | . | 10% | i | . | -3%
CC(C)(N[C@@H](Cc1c[nH]c2ccccc12)C(=O)NCCc1c[nH]c2ccccc12)C(=O)NC1CCCCC1 | i | . | . | . | . | .
Cc1nc(CS(=O)(=O)c2ccccc2)cc(Sc2ccc(Cl)cc2Cl)n1 | i | 9% | 13µM* | i | ? | -9%
CN(C)c1ccc(/C=C/c2ccnc3ccc(-c4ccccc4)cc23)cc1 | . | 8% | . | . | . | .
Cc1ccc2c(c1)-c1cc(C)nn1C(c1sccc1C)N2 (configuration not stated) | i | -16% | ? | i | 8% | 4%
CC(=O)Nc1ccc(C(=O)OCc2ccc(Br)cc2)cc1 | . | -28% | 27% | i | 16µM* | -12%
CNCC(=O)Nc1ccc(OC(F)(F)F)cc1 | i | 3% | 28% | i | -1% | 2%
O=C(NC(=S)NCc1ccc2c(c1)OCO2)c1ccccc1 | i | 22% | 16µM* | ? | -13% | 12%
Cc1cc(C)cc(-n2ccnc2SCC(=O)Nc2cccc3ccccc23)c1 | i | 10% | 20µM* | i | . | -3%
COc1cccc(NC(=O)Cc2ccccc2)c1 | i | -5% | -4% | i | 2% | -5%
O=[N+]([O-])c1ccc(/C=N/N2CCN(c3ccncc3S(=O)(=O)N3CCCCC3)CC2)cc1 | i | 2% | 15% | i | -1% | -7%
SMILES | FUS yeast rescue | aSyn rescue | TDP-43 yeast inh | Abeta rescue | Mito fusion act | ERG-DNA inh
COc1cc(OC)c(NC(=O)C(C)n2c(=O)cc(-c3ccccc3)c3c(C)nn(C)c32)cc1Cl (configuration not stated) | i | . | 2% | i | . | -7%
Cc1ccccc1-c1noc(CSc2nnc(-c3ccncc3)n2-c2ccc(F)cc2)n1 | i | . | 3%[9.22 µM] | ? | . | -4%
Cc1c(C(C)(C)O)[nH]c2ccc(C(F)(F)F)cc12 | i | 5% | 35µM* | 18µM* | 2% | -2%
CC(C)(C)C(=O)Nc1ccc2nc(SCCOc3ccccc3Cl)sc2c1 | i | . | 1% | i | . | -5%
O=C(NCc1ccccc1)c1ccc2ccccc2n1 | i | 0% | 15% | i | ? | -7%
CC1CCN(C(=O)CN2CCSc3ccc(S(=O)(=O)N(C)C)cc32)CC1 | i | -8% | 21% | i | . | -2%
CN(C)c1nc(Nc2ccc(Cl)cc2)nc(OCC#N)n1 | i | 0% | 11µM* | i | -2% | -2%
Cc1ccc(NC(=O)c2sc3ncnc(N4CCN(c5ccccn5)CC4)c3c2C)c(C)c1 | i | -1% | 19% | i | 13µM* | -3%
Cc1ccc(-c2csc(NC(=O)c3c(C)noc3C)n2)s1 | . | -9% | 11µM* | i | . | .
Cc1cccc(NC(=O)CSc2ncnc3sc4c(c23)CCCC4)c1 | i | . | . | . | . | .
COC(=O)c1cc(C(C)c2c[nH]c3ccccc23)n2ccccc12 (configuration not stated) | i | . | . | . | . | .
Cc1cccc2sc(N(Cc3cccnc3)C(=O)Cc3ccccc3)nc12 | i | . | 13µM* | i | . | -6%
CSc1ccc(/C=C2\C=Cc3ccccc32)cc1 | . | 3% | . | . | . | .
Cc1ccc(Cl)cc1N1CCN(C(=O)c2ccc(CS(=O)Cc3ccc(Cl)cc3)o2)CC1 (configuration not stated) | ? | ? | 20µM* | i | -23% | 13%
COc1ccc([C@H]2CC(=O)C=C(c3ccccc3-c3ccccc3)C2)cc1 | i | 2% | 27% | i | 15% | 8%
CSc1ccc(Cc2ccc(Cl)cc2Cl)nn1 | i | 0% | 11µM* | i | 1% | 0%
Cc1cnc(NC(=O)CSc2ccc(Cl)cc2)s1 | i | 3% | 11µM* | ? | 2% | -5%
CCSc1ncc(Cl)c(C(=O)Nc2c(C(=O)Nc3ccc(Cl)cc3)oc3ccccc23)n1 | i | . | 0% | i | . | 1%
Cc1oc2c(c1C(=O)c1ccccc1)C(=O)C(=O)c1ccccc1-2 | i | 21% | 16µM* | i | -11% | 10%
